The test system of test [1] is Plasmodium falciparum Sir2 (PF13_0152, Sir2A). The test is described as follows: Plasmodium falciparum Sir2A binding compounds – biochemical, small-molecule microarray, 635 nm fluorescence, primary screen (AID 1098).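 Note: score merges spot fluorescence intensity with its signal-to-noise ratio.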 Particulars: fluorescence 635 nm, higher = more signal.
Test [2] is described as follows: probe aDKK1 binding to arrayed compounds – biochemical, biotinylated probe, 635/667 nm fluorescence, primary screen (AID 1099).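 Note: score merges 667nm spot fluorescence with signal to noise across triplicate slides; reference of the scale not given here.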 The note with it: small-molecule microarray, higher = more signal.
Test [3] can be described thus: probe aCHRDL2 binding to arrayed compounds – biochemical, biotinylated probe, 635/667 nm fluorescence, primary screen (AID 1100). Particulars: small-molecule microarray, higher = more signal.
Test [4] can be described thus: change in splice reporter luminescence, either direction, cell-based, HEK293, spliceosome inhibition project, primary screen (AID 1101).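 Note: HEK293 cells carrying a splicing-competent luciferase reporter gene; test concentration not given here.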 Particulars: HEK293 splicing luciferase reporter, 24 h, higher = more signal, called active from +8 up or from −8 down.
Test [5] deals with Fibroblast growth factor 10 (Homo sapiens) (UniProt O15520). The test is described as follows: compounds binding fibroblast growth factor 10 – biochemical, small-molecule microarray, 635 nm fluorescence, primary screen (AID 1102). Particulars: FGF10 binding, fluorescence 635 nm, higher = more signal.
In test [6] the test system is glycogen synthase kinase-3 (GSK3A per assay name; protocol says GSK3B). The test is described as follows: compounds binding glycogen synthase kinase-3 – biochemical, small-molecule microarray, 635 nm fluorescence, GSK3A, primary screen (AID 1103). Note: the record names both GSK3A and GSK3B. The note with it: fluorescence 635 nm, higher = more signal.
Test [7] concerns the target Epidermal growth factor receptor (Homo sapiens) (UniProt P00533). The test is described as follows: compounds binding epidermal growth factor receptor – biochemical, small-molecule microarray, 635 nm fluorescence, primary screen (AID 1104).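 Note: score merges 667 nm emission intensity with spot signal to noise over triplicate slides.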 The note with it: EGFR binding, higher = more signal.
Test [8] addresses Follistatin-related protein 3 (Homo sapiens) (UniProt O95633). The test is described as follows: compounds binding follistatin-related protein 3 – biochemical, small-molecule microarray, 635 nm fluorescence, primary screen (AID 1105).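 Note: score merges emission near 667 nm and signal to noise per printed spot across three slides.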 Particulars: FSTL3 binding, higher = more signal.
The target of test [9] is Dickkopf-related protein 1 (Homo sapiens) (UniProt O94907). The test is described as follows: small molecules binding DKK1 protein – biochemical, small-molecule microarray, 635 nm fluorescence scan, primary screen (AID 1106).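 Note: score merges emission near 667 nm with signal to noise over three replicate slides.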 Particulars: higher = more signal.
Test [10] concerns Inhibin beta A chain (activin A). The test is described as follows: small molecules binding activin A – biochemical, small-molecule microarray, 635 nm fluorescence scan, primary screen (AID 1107).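 Note: mouse activin A protein probed at 4.33 µg/mL on printed slides; score merges bound-protein fluorescence near 667 nm with spot signal-to-noise.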 Particulars: INHBA, higher = more signal.

The values that follow come from PubChem BioAssay.

SMILES strings stand for the structures. Activity calls are given as the source filed them.

Dickkopf-related protein 1 (Homo sapiens), sequence (O94907 whole entry, looked up): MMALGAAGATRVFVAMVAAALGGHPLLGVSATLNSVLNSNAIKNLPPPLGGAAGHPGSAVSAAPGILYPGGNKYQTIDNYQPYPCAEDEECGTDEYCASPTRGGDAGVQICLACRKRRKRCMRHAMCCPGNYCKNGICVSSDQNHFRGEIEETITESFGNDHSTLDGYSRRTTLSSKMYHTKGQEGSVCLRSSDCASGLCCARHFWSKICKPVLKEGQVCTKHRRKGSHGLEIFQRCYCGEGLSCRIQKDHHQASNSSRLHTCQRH
Fibroblast growth factor 10 (Homo sapiens), sequence (O15520 whole entry, looked up): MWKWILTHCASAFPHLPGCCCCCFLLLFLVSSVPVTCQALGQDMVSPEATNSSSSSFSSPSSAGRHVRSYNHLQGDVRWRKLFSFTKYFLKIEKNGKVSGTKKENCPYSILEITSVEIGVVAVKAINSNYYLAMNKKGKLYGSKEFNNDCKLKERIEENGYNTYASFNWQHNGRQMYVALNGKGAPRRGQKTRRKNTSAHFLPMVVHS
Epidermal growth factor receptor (Homo sapiens), sequence (P00533 whole entry, looked up): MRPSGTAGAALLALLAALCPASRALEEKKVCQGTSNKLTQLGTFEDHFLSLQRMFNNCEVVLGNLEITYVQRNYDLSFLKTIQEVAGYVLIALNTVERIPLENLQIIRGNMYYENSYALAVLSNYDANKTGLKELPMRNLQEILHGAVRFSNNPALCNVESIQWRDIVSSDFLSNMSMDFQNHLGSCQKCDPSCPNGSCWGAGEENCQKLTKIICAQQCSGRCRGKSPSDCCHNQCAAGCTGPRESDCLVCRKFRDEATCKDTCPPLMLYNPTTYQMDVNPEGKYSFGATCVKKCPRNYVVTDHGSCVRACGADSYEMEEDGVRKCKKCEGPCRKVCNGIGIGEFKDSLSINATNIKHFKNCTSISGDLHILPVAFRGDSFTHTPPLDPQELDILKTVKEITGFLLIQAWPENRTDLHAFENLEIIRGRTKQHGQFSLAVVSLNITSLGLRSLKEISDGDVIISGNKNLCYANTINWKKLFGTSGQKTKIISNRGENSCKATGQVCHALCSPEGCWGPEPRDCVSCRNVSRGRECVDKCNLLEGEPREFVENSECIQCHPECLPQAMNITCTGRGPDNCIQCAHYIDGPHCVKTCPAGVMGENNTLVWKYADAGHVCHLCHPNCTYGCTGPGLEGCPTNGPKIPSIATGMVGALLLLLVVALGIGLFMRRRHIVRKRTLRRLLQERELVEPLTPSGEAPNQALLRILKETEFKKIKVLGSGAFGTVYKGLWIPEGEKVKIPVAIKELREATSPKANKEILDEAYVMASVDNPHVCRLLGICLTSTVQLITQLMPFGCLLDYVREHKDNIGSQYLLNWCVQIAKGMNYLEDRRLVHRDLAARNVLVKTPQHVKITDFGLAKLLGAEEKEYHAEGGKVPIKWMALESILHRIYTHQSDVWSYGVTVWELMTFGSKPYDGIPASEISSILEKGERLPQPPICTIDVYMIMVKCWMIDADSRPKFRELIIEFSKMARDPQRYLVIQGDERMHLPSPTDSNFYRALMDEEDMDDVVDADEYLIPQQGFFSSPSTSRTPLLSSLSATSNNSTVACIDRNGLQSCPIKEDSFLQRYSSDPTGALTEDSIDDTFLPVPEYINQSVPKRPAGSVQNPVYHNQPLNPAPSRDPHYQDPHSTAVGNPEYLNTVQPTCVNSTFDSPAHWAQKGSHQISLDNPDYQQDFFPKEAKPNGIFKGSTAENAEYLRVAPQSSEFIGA
Follistatin-related protein 3 (Homo sapiens), sequence (O95633 whole entry, looked up): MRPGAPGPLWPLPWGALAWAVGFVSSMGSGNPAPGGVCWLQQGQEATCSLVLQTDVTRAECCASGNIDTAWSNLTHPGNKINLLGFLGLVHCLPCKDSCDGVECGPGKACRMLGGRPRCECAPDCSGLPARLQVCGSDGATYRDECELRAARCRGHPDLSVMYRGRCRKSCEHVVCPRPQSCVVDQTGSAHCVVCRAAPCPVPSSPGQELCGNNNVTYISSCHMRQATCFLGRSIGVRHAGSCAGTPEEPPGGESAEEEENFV

Take `COCCOC(=O)N1C(=O)[C@@]2(c3cc(C#CCC(C(=O)OC)C(=O)OC)ccc31)[C@H](c1ccc(OCCO)cc1)N1[C@H](c3ccccc3)[C@H](c3ccccc3)OC(=O)[C@H]1[C@@H]2C(=O)N1CCCCCCC1`: the composite z-score in test [1] is 1.27; in test [2], 2.5; in test [3], 1.21; in test [5], 0.778; in test [6] it was 1.34; in test [7] it was 1.32. Also, the composite z-score in [8] is 1.66; in [9], 1.04; in [10], 1.93. The z-score in test [4] is -0.915 (inactive).
As for `O=C1C2C=CC(C(O)c3cccs3)N(Nc3ccccc3)C2C(=O)N1c1ccccc1` (stereo not given), the composite z-score in test [1] is 0.695; in test [2], 0.742; in [3], 0.467; in [5], 0.0597; in test [6] it was -0.828; in test [7], 0.0148. In addition, the composite z-score was -0.03 in test [8], 0.034 in test [9] and 1.42 in test [10]. Also, the z-score in test [4] was -0.145 (inactive).
In the case of `CCOC(=O)C1=CC[C@@H](c2ccc(F)cc2)N(S(=O)(=O)c2ccc(C)cc2)[C@H]1c1ccc([N+](=O)[O-])cc1`, the composite z-score in [1] was 0.681; in [2], 0.0684; in test [3], 0.373; in test [5] it was 0.914; in test [6], 0.988; in test [7] it was -0.24. Moreover, the figures for the composite z-score in test [8], in [9] and in test [10] were 0.485, -0.453 and 0.537, respectively. In addition, the z-score in test [4] is -0.689 (inactive).
Take `COCCCNC(=O)[C@@H]1c2ccccc2C(=O)N(Cc2cc(C(F)(F)F)cc(C(F)(F)F)c2)[C@H]1c1ccc(CO)cc1`: the composite z-score in test [1] is -1.09; in test [2], 1.15; in test [3] it was 0.291; in test [5], -0.0413; in test [6], 0.0135; in [7] it was -0.301. For the same compound, the values for the composite z-score in [8], in test [9] and in test [10] were 0.142, 0.346 and 0.92, respectively. Besides, the z-score in test [4] was -0.475 (inactive).
Turning to `COC(=O)[C@@H]1N=C(c2ccc(OCCCO)cc2)O[C@@H]1c1ccccc1CN=[N+]=[N-]`, the composite z-score in [1] is -0.418; in test [2] it was 0.502; in test [3] it was 1.2; in [5], -0.648; in [6], -1.01; in test [7], -0.428. In addition, the composite z-score in [8] is -0.547; in [9] it was -1.36; in test [10] it was 0.778. In addition, the z-score in test [4] was 0.0193 (inactive).
As to `COc1ccc(NN2C(C(O)c3ccc(OC)cc3)C=CC3C(=O)N(C4CCCCC4)C(=O)C32)cc1` (stereo not given), the composite z-score stood at 0.797 in test [1]; 0.702 in test [2]; 0.501 in test [3]; 0.608 in test [5]; 1.14 in test [6]; 0.556 in test [7]. Besides, the composite z-score in [8] is 1.04; in test [9], -0.101; in [10], 1.2. In addition, the z-score in test [4] is -0.316 (inactive).
For `COC(=O)C1(CC(C)C)C=C2C(=C(C(C)C)C(=O)C2C)CN1` (stereo not given), the composite z-score in test [1] is -0.573; in test [2], 0.834; in test [3], 0.937; in test [5], -0.296; in test [6], -2; in test [7], -0.961. Further, the results for the composite z-score in test [8], in test [9] and in [10] were -0.771, -0.871 and 1.34, respectively. Moreover, in [4], the z-score was 1.97 (inactive).
For the compound `COC(=O)[C@@]1(Cc2ccc(F)cc2)[C@H]2c3cc(C(=O)N(C)C)n(CCN4CCOCC4)c3C[C@H]2CN1C(=O)c1ccccc1`, the composite z-score in test [1] is 0.756; in test [2] it was 1.72; in test [3] it was 0.868; in test [5], 1.03; in test [6] it was 1.12; in [7], 0.045. The composite z-score in [8] is -0.265; in test [9], -0.431; in [10], 0.84. The z-score in test [4] is -0.575 (inactive).
As for `CCCCCN1CC=CC23O[C@@H]4C=CCOC(=O)[C@@H]4[C@H]2C(=O)N(CCCCCO)[C@@H]3C1=O` (stereo not given in full), the composite z-score in test [1] was 1.37; in test [2], -0.181; in test [3] it was 0.398; in test [5], -0.893; in [6], -1.15; in test [7], -0.728. For the same compound, the composite z-score in [8] was -0.52; in test [9] it was -0.63; in [10], 0.676. For the same compound, the z-score in test [4] is -0.522 (inactive).
For `COc1cccc(OC)c1C(=O)O[C@H]1[C@@H]2OC(=O)[C@H](Cc3cccc(Br)c3)C/C=C/C[C@@H](Cc3cccc(Br)c3)C(=O)O[C@H]2[C@@H](OC)O[C@@H]1CO`, the composite z-score in [1] was -0.178; in [2], 0.281; in test [3], 0.325; in test [5], 0.927; in test [6], 0.277; in [7], -0.0525. Besides, the composite z-score in [8] came out at 0.735; in [9] it was 0.298; in [10] it was 0.42. The z-score in test [4] was 0.0705 (inactive).
As for `C=CCC(OC(C)=O)[C@@H]1[C@@H](N(Cc2ccc(-c3ccccc3)cc2)C(=O)c2cccc3ccccc23)c2cc(OCCCO)ccc2N1C(=O)c1ccc2ccccc2c1` (stereo not given in full), the composite z-score in test [1] is -0.859; in [2], 1.11; in test [3], -0.0972; in test [5], 0.256; in [6], 0.201; in test [7] it was -0.0576. Besides, the composite z-score in test [8] is 0.5; in test [9] it was -0.19; in test [10] it was 1.08. The z-score in [4] is -0.686 (inactive).
With `NC(=O)N1C(=O)C2C(C1=O)C1C=C(CCCO)C2C(c2ccc(CN3CCCC3)cc2)N1Cc1cccc(OC(F)(F)F)c1` (stereo not given), the composite z-score in [1] turned out to be 0.488; in [2] it was 0.084; in test [3] it was 0.263; in test [5] it was 0.374; in [6], 0.686; in [7], 0.634. The composite z-score stood at 0.719 in [8], 0.723 in test [9] and 1.59 in [10]. Moreover, the z-score in test [4] is -0.443 (inactive).
Regarding `[N-]=[N+]=Nc1ccccc1[C@@H]1OC(c2ccc(OCCCO)cc2)=N[C@]1(Cc1ccccc1)C(N)=O`, the composite z-score in test [1] is 0.807; in [2], 0.818; in [3], 0.578; in test [5], -0.121; in test [6], -0.235; in test [7], -0.236. The composite z-score in test [8] is -0.294; in test [9], -0.205; in test [10] it was 0.982. Moreover, the z-score in test [4] is 0.336 (inactive).
